Where “and” joins values, the source holds several entries; their conditions need not be identical. Identical values can stand only once. About 79,000 compounds went through this panel and 15% of them were active in at least one assay; those are over-represented in the sample as a whole. Some structures have more than one record in an assay (separate samples or runs), and their calls can disagree. Calls of active or inactive are those of the source. Rule as the data show it: active = growth inhibition above about 70%; inactive = the rest.
Columns and labels:
[1] = NCI Yeast Anticancer Drug Screen. Data for the mec2-1 strain (AID 157); details: S. cerevisiae mec2-1 strain, stronger effect = higher value
Method in brief: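 Vehicle-treated cultures served as reference for growth inhibition of compound-exposed mec2-1 yeast.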

[2] = NCI Yeast Anticancer Drug Screen. Data for the rad14 strain (AID 159);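 also: 0% = growth of vehicle-treated control cultures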; details: S. cerevisiae rad14 strain growth inhibition, stronger effect = higher value
Method in brief: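 Growth inhibition vs vehicle controls; genetically altered yeast strain (DNA damage repair defect) treated with test compounds.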

[3] = NCI Yeast Anticancer Drug Screen. Data for the sgs1 mgt1 strain (AID 161);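 also: 0% = growth of cultures given vehicle only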; details: S. cerevisiae sgs1 mgt1 strain, stronger effect = higher value
Method in brief: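 Genetically altered yeast, compound exposure, growth inhibition relative to vehicle.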

[4] = NCI Yeast Anticancer Drug Screen. Data for the CLN2oe strain (AID 163);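 also: 0% = growth of vehicle-only control cultures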; details: S. cerevisiae CLN2oe strain, stronger effect = higher value
Method in brief: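 Inhibition relative to vehicle-treated yeast is reported. Cells: strain with genetic alteration in cell-cycle control, grown with compound.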

[5] = NCI Yeast Anticancer Drug Screen. Data for the bub3 strain (AID 167); details: S. cerevisiae bub3 mutant strain, stronger effect = higher value
Method in brief: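 Readout: yeast growth inhibition, expressed relative to vehicle-only wells. The test organism is a mutant strain from a panel with lesions in DNA repair or checkpoint genes.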

[6] = NCI Yeast Anticancer Drug Screen. Data for the wt2 strain (AID 169);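 also: 0% = growth of vehicle-treated yeast cultures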; details: S. cerevisiae wt2 strain growth inhibition, stronger effect = higher value
Method in brief: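 Inhibition of yeast growth was determined after compound treatment, normalised to controls receiving only vehicle.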

[7] = NCI Yeast Anticancer Drug Screen. Data for the mlh1 strain (AID 171);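 also: 0% = growth of vehicle-treated control cultures of the same strain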; details: S. cerevisiae mlh1 strain growth inhibition, stronger effect = higher value
Method in brief: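 Vehicle-normalised growth inhibition of a repair- or checkpoint-altered yeast strain following compound treatment.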

[8] = NCI Yeast Anticancer Drug Screen. Data for the sgs1 strain (AID 173);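 also: 0% = growth of vehicle-only control cultures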; details: S. cerevisiae sgs1 mutant, stronger effect = higher value
Method in brief: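 Screen format: yeast with repair or checkpoint alterations, compound exposure, growth read relative to vehicle.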

[9] = NCI Yeast Anticancer Drug Screen. Data for the mlh1 rad18 strain (AID 175); details: S. cerevisiae mlh1 rad18 strain growth inhibition, stronger effect = higher value
Method in brief: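 Vehicle-treated cultures served as the reference for growth inhibition in a yeast strain carrying DNA damage repair alterations exposed to each compound.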

[10] = NCI Yeast Anticancer Drug Screen. Data for the rad18 strain (AID 177); details: S. cerevisiae rad18 mutant growth inhibition, stronger effect = higher value
Method in brief: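 Test articles were incubated with altered yeast defective in DNA damage repair. Results are given as inhibition of growth versus vehicle.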

[11] = NCI Yeast Anticancer Drug Screen. Data for the rad52 strain (AID 147);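 also: 0% = growth of vehicle-treated control cultures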; details: S. cerevisiae rad52 mutant growth inhibition, stronger effect = higher value
Method in brief: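 Vehicle-treated cultures served as the reference for growth inhibition of compound-exposed yeast bearing a DNA repair mutation.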

[12] = NCI Yeast Anticancer Drug Screen. Data for the wt1 strain (AID 149);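 also: 0% = growth of vehicle-treated wt1 cultures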; details: S. cerevisiae wt1 strain (SPY 50644) growth inhibition, stronger effect = higher value
Method in brief: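 Growth inhibition read against vehicle controls after compound exposure of the wt1 yeast strain.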

[13] = NCI Yeast Anticancer Drug Screen. Data for the rad50EPP+ strain (AID 151);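 also: 0% = growth of vehicle-treated control cultures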; details: S. cerevisiae rad50 mutant strain, stronger effect = higher value
Method in brief: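 In this screen, rad50EPP+ yeast were exposed to compounds. Growth inhibition was scored against vehicle-treated controls.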

[14] = NCI Yeast Anticancer Drug Screen. Data for the rad50 strain (AID 155);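 also: 0% = growth of vehicle-only cultures of the same strain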; details: S. cerevisiae rad50 strain growth inhibition, stronger effect = higher value
Method in brief: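 Readout: growth inhibition relative to vehicle-treated cultures. Compound exposure was carried out in a genetically defined yeast strain deficient in DNA damage repair.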

[15] = NCI Yeast Anticancer Drug Screen. Data for the cln2 rad14 strain (AID 165);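 also: 0% = growth equal to vehicle treated cultures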; details: S. cerevisiae cln2 rad14 strain, stronger effect = higher value
Method in brief: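 Each compound was tested on cln2 rad14 yeast. Inhibition of growth was calculated against vehicle-exposed controls.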

[16] = at 5.0 µM (retest, dose inferred, filed as 0.5)
[17] = at 50.0 µM (retest, dose inferred, filed as 5.0)

Measured: growth inhibition

CCCCCC#CCOC(=O)C(=[N+]=[N-])P(=O)(c1ccccc1)c1ccccc1
active: [1]; at 100.0 µM 95% | [2]; at 100.0 µM 94% | [3]; at 50.0 µM 90.8% | [4]; at 100.0 µM 96% | [5]; [17] 95% | [5]; at 50.0 µM 89.3% | [5]; at 100.0 µM 95% | [6]; at 100.0 µM 97% | [7]; at 100.0 µM 97% | [8]; at 100.0 µM 98% | [9]; [17] 96% | [9]; at 50.0 µM 87% | [10]; at 100.0 µM 96%
inactive: [2]; at 1.2 µM -11% | [2]; at 3.7 µM -6% | [2]; at 11.0 µM -9% | [2]; at 33.0 µM -6% | [3]; [16] 8% | [3]; [17] 46% | [4]; at 1.2 µM 7% | [4]; at 3.7 µM 5% | [4]; at 11.0 µM 9% | [4]; at 33.0 µM -1% | [5]; at 1.2 µM 1% | [5]; at 3.7 µM 0% | [5]; [16] 8% | [5]; at 11.0 µM -23% | [5]; at 33.0 µM -23% | [6]; at 1.2 µM 4% | [6]; at 3.7 µM 10% | [6]; at 11.0 µM 5% | [6]; at 33.0 µM 5% | [7]; at 1.2 µM 28% | [7]; at 3.7 µM 23% | [7]; at 11.0 µM 26% | [7]; at 33.0 µM 20% | [8]; at 1.2 µM 17% | [8]; at 3.7 µM 21% | [8]; at 11.0 µM 15% | [8]; at 33.0 µM 16% | [9]; [16] 22% | [10]; at 1.2 µM 7% | [10]; at 3.7 µM 8% | [10]; at 11.0 µM 7% | [10]; at 33.0 µM 14%

CCn1ncc(N=O)c1N
87.3% (active) and 26.6% (inactive): [9]; at 50.0 µM
active: [13]; at 100.0 µM 71% | [5]; at 100.0 µM 78% | [9]; [17] 73% | [10]; at 100.0 µM 74%
70.2% (active) and 51.5% (inactive): [14]; at 50.0 µM
inactive: [11]; at 1.2 µM 0% | [11]; at 3.7 µM 3% | [11]; at 11.0 µM 9% | [11]; at 33.0 µM 29% | [11]; at 100.0 µM 58% | [12]; at 1.2 µM 6% | [12]; at 3.7 µM 14% | [12]; at 11.0 µM 23% | [12]; at 33.0 µM 24% | [12]; at 100.0 µM 39% | [13]; at 1.2 µM 0% | [13]; at 3.7 µM -4% | [13]; at 11.0 µM 3% | [13]; at 33.0 µM 28% | [14]; at 1.2 µM -1% | [14]; at 3.7 µM -1% | [14]; [16] 27% | [14]; at 11.0 µM 6% | [14]; at 33.0 µM 24% | [14]; [17] 61% | [14]; at 100.0 µM 54% | [1]; at 1.2 µM 3% | [1]; at 3.7 µM 11% | [1]; [16] 8% | [1]; at 11.0 µM 23% | [1]; at 33.0 µM 37% | [1]; [17] 35% | [1]; at 50.0 µM 67% and 42% | [1]; at 100.0 µM 57% | [2]; at 1.2 µM -2% | [2]; at 3.7 µM 4% | [2]; at 11.0 µM 15% | [2]; at 33.0 µM 32% | [2]; at 100.0 µM 41% | [3]; [16] 21% | [3]; [17] 61% | [3]; at 50.0 µM 62.5% and 19.6% | [4]; at 1.2 µM -6% | [4]; at 3.7 µM -5% | [4]; at 11.0 µM 15% | [4]; at 33.0 µM 43% | [4]; at 100.0 µM 53% | [15]; [16] 9% | [15]; [17] 12% | [15]; at 50.0 µM 35.1% and 40.8% | [5]; at 1.2 µM 2% | [5]; at 3.7 µM 9% | [5]; [16] 41% | [5]; at 11.0 µM 33% | [5]; at 33.0 µM 64% | [5]; [17] 68% | [6]; at 1.2 µM 6% | [6]; at 3.7 µM 18% | [6]; at 11.0 µM 26% | [6]; at 33.0 µM 25% | [6]; at 100.0 µM 39% | [8]; at 1.2 µM 5% | [8]; at 3.7 µM 16% | [8]; at 11.0 µM 26% | [8]; at 33.0 µM 39% | [8]; at 100.0 µM 61% | [9]; [16] 33% | [10]; at 1.2 µM 1% | [10]; at 3.7 µM 8% | [10]; at 11.0 µM 9% | [10]; at 33.0 µM 51%
81.4% (active) and 51% (inactive): [5]; at 50.0 µM

CCCc1[nH]nc(C(N)=O)c1N=NN(C)C
inactive: [11]; at 1.2 µM 2% | [11]; at 3.7 µM 12% | [11]; at 11.0 µM 37% | [12]; at 1.2 µM -6% | [12]; at 3.7 µM -4% | [12]; at 11.0 µM -7% | [12]; at 33.0 µM -4% | [12]; at 100.0 µM 5% | [13]; at 1.2 µM 2% | [13]; at 3.7 µM 16% | [13]; at 11.0 µM 43% | [14]; at 1.2 µM 3% | [14]; at 3.7 µM 4% | [14]; [16] -108% | [14]; at 11.0 µM 31% | [1]; at 1.2 µM 1% | [1]; at 3.7 µM -1% | [1]; [16] -44% | [1]; at 11.0 µM -14% | [1]; at 33.0 µM 11% | [1]; [17] -15% | [1]; at 50.0 µM 14.1% | [1]; at 100.0 µM 63% | [2]; at 1.2 µM 0% | [2]; at 3.7 µM -1% | [2]; at 11.0 µM 5% | [2]; at 33.0 µM 11% | [2]; at 100.0 µM 30% | [3]; [16] -55% | [3]; [17] 18% | [3]; at 50.0 µM 44.1% | [4]; at 1.2 µM -3% | [4]; at 3.7 µM -3% | [4]; at 11.0 µM 2% | [4]; at 33.0 µM -3% | [4]; at 100.0 µM 5% | [15]; [16] -59% | [15]; [17] -48% | [15]; at 50.0 µM 13.4% | [5]; at 1.2 µM -13% | [5]; at 3.7 µM -9% | [5]; [16] -60% | [5]; at 11.0 µM -5% | [5]; at 33.0 µM -6% | [5]; [17] -73% | [5]; at 50.0 µM -0.25% | [5]; at 100.0 µM 4% | [6]; at 1.2 µM -1% | [6]; at 3.7 µM 0% | [6]; at 11.0 µM -1% | [6]; at 33.0 µM 3% | [6]; at 100.0 µM 10% | [7]; at 1.2 µM 7% | [7]; at 3.7 µM -5% | [7]; at 11.0 µM -2% | [7]; at 33.0 µM 0% | [7]; at 100.0 µM 11% | [9]; [16] -120% | [9]; [17] 13% | [10]; at 1.2 µM -2% | [10]; at 3.7 µM 6% | [10]; at 11.0 µM 32%
active: [11]; at 33.0 µM 90% | [11]; at 100.0 µM 96% | [13]; at 33.0 µM 82% | [13]; at 100.0 µM 95% | [14]; at 33.0 µM 83% | [14]; [17] 81% | [14]; at 50.0 µM 94.8% | [14]; at 100.0 µM 94% | [9]; at 50.0 µM 73.5% | [10]; at 33.0 µM 83% | [10]; at 100.0 µM 94%
